An excerpt weighted towards active compounds, which were near 8% of everything screened.
HT1080NT lethal – kills 2HG-producing HT-1080-NT fibrosarcoma cells. HT-1080-NT fibrosarcoma viability, CellTiter-Glo ATP luminescence, 48 h. Potency, µM (series often up to 46.1 µM), usual class: cytotoxic. 360,000 compounds, 1.6% hits. AID 686970;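 also: NT is the 2HG producing partner of a matched IDH1 knockdown line; nearly all actives have a fitted effect of over 55% in size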
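Viability of the 2HG-overproducing fibrosarcoma line after 48 hours of compound exposure at 37 degrees C was determined by luminescence with CellTiter-Glo, and concentration-effect curves were then fitted and categorized.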
KB-3-1 tox – kills parental KB-3-1 adenocarcinoma cells; KB-3-1 viability, CellTiter-Glo ATP luminescence, 72 h; Potency, µM (highest dose often 46.1 µM), usual class: cytotoxic; 400,000 compounds, 1.4% hits; also: nearly all actives have a fitted effect of over 60% in size
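Parental KB-3-1 adenocarcinoma cells in phenol-red-free DMEM with 10% FBS were pin-treated with compounds at several concentrations, incubated 72 h at 37 °C, and viability read by CellTiter-Glo luminescence; concentration-effect curves were fitted after normalization.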
HT1080 IDH1KD tx – kills HT-1080 cells with IDH1 knockdown; HT-1080 IDH1 knockdown viability, ATP luminescence, 48 h; Potency, µM (series often up to 46.1 µM), hits mostly cytotoxic; 360,000 compounds, 2% hits; AID 686971
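Using the IDH1-knockdown HT-1080 line run in the same batch and compound series as the NT line, viability after 48 h at 37 °C was determined by CellTiter-Glo luminescence and expressed as % activity.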
MCF10A rerep – induces DNA re-replication in MCF 10a normal breast cells; MCF 10A DNA re-replication, Hoechst nuclear intensity, 48 h; Potency, µM (highest dose often 46.1 µM), hits mostly activators; 350,000 compounds, 2.9% hits; AID 624296; also: nearly all actives have a fitted effect of over 50% in size
KB-V1 MDR tox – KB-V1 MDR subline cytotoxicity; AID 1347076; KB-V1 MDR cells viability, CellTiter-Glo, 72 h; 400,000 compounds, 3.4% hits; Potency, µM (titrated, usually from 46.1 µM), usual class: cytotoxic; also: nearly all actives have a fitted effect of over 60% in size
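Cells of the MDR subline KB-V1 are plated, dosed with compound at multiple concentrations, and incubated 72 h at 37 degrees C; CellTiter-Glo is then added and luminescence read after 10 min.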
SW480 rerep – inducers of DNA re-replication in SW480 colon cancer cells | SW480 DNA re-replication, Hoechst DNA content imaging, 48 h | Potency, µM (titrated, usually from 46.1 µM), actives largely listed as activators | 340,000 compounds, 1.8% hits | AID 624297; also: nearly all actives have a fitted effect of over 55% in size
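Hoechst fluorescence of nuclei (405 nm excitation, 500-530 nm emission) measured by plate-scanning imager after 48 hr compound exposure at 37 C; re-replication scored as increased number of nuclei with elevated intensity.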
Each line names hits and unclear results; the compound was inactive in the other large screens. Calls follow the shape of the dose curve; as a rule, active = well fitted curve in the direction sought with a large enough effect; inconclusive = small, poorly fitted or top-dose-only effect, or another doubt; inactive = no such curve, though single readings can be large; an effect the other way counts as inactive or inconclusive.

CCCCSc1ncnc2c1c(-c1ccccc1)cn2-c1cccc(F)c1	none (no result: HT1080NT lethal, HT1080 IDH1KD tx, MCF10A rerep, SW480 rerep)
Cc1ccc(NC(=O)CSCc2cc(=O)c3ccccc3[nH]2)c(C)c1	none (no result: HT1080NT lethal, HT1080 IDH1KD tx, MCF10A rerep, SW480 rerep)
OC[C@@H]1CN(Cc2ccc(-c3ccccc3)cc2)C[C@H](n2cnc3c(Nc4ccccc4)ncnc32)O1	HT1080NT lethal inconclusive, KB-3-1 tox 13µM, HT1080 IDH1KD tx 10µM, KB-V1 MDR tox 21µM (no result: MCF10A rerep, SW480 rerep)
C=CCNC(=O)/C(=C/c1ccccc1OCC)NC(=O)c1ccccc1	KB-V1 MDR tox 12µM
COC(=O)C1=C(C#N)NC(C)=C(C(=O)OC(C)C)C1c1cccc([N+](=O)[O-])c1 (stereo not given)	none (no result: HT1080NT lethal, KB-3-1 tox, HT1080 IDH1KD tx, KB-V1 MDR tox)
COc1ccc(OC)c2[nH]c(=O)c(CCNC(=O)C(C)C)cc12	none
Oc1ccc(NCc2ccccc2OCc2ccccc2F)cc1	HT1080NT lethal inconclusive, KB-3-1 tox inconclusive, MCF10A rerep inconclusive, KB-V1 MDR tox inconclusive, SW480 rerep inconclusive
COc1ccc(/C=N/NC(=O)c2ccc(CN3C(=O)c4cccc5cccc3c45)cc2)cc1O	HT1080NT lethal inconclusive, MCF10A rerep 16µM
COc1ccc(Cl)cc1NC(=O)CN(C)C(=O)C1COc2ccccc2O1 (stereo not given)	KB-V1 MDR tox 16µM
CCCCn1nc(C(=O)NCC(=O)Nc2c(C)cccc2C)c2ccccc2c1=O	KB-V1 MDR tox 1.6µM
C=C1C(=O)C23C(O)C1CCC2C12CCCC(C)(COC(C)=O)C1C(O)C3(O)OC2 (stereo not given)	HT1080NT lethal 8.2µM, KB-3-1 tox 13µM, HT1080 IDH1KD tx 1.84µM, MCF10A rerep 0.731µM, KB-V1 MDR tox inconclusive, SW480 rerep inconclusive
CC12CCC(C(=O)NNc3ccccc3)(C(=O)C1=O)C2(C)C (stereo not given)	HT1080NT lethal inconclusive, HT1080 IDH1KD tx inconclusive, MCF10A rerep 16.4µM
Nc1nc2ncn(COCCO)c2c(=O)[nH]1	none (no result: HT1080NT lethal, HT1080 IDH1KD tx, MCF10A rerep, SW480 rerep)
CCOC(=O)c1c(NC(=O)C2C3C=CC(C3)C2C(=O)O)sc2c1CCCC2 (stereo not given)	none
COc1cc(/C=C2\SC(=O)NC2=O)ccc1Oc1ccc([N+](=O)[O-])cn1	MCF10A rerep inconclusive
CN(C)c1ccc(C(=O)OCc2ccccc2)cc1	none
CC(=O)Nc1ccc(NC(=O)CSc2nc3ccccc3c(=O)n2CCCN2CCOCC2)cc1	none
O=C(CCS(=O)(=O)Cc1ccccc1F)N1CCc2ccccc2C1	MCF10A rerep inconclusive
COC(=O)c1c(-c2ccc(C)cc2)csc1NC(=O)Cc1ccc(OC)c(OC)c1	KB-3-1 tox inconclusive, MCF10A rerep inconclusive, KB-V1 MDR tox 2.6µM
COc1ccc(C2CC(=O)C3=C(C2)Nc2ncnn2C3c2ccccc2C)cc1 (stereo not given)	KB-V1 MDR tox 16µM
COc1ccc(CC2(CO)CCN(CC3=Cc4cc(Cl)ccc4OC3)CC2)cc1	HT1080NT lethal 15µM, KB-3-1 tox inconclusive, HT1080 IDH1KD tx 23µM, MCF10A rerep 23µM, SW480 rerep inconclusive
COc1ccc(CCNc2ncnc3[nH]ncc23)cc1OC	HT1080NT lethal inconclusive
COc1ccccc1NC(=O)C1=C(C)Nc2ncnn2C1c1ccccc1C (stereo not given)	SW480 rerep 4.1µM
Cc1ccc(C(=O)Cc2ccccc2)c(O)c1	none
CCOC(=O)C1(CCC(C)C)CC(CSc2nc3ccccc3[nH]2)OC1=O (stereo not given)	MCF10A rerep 6.51µM, KB-V1 MDR tox inconclusive
Cc1nn(-c2ccccc2)c(C)c1/C=N/NC(=O)c1cc(C2CC2)[nH]n1	none
Cn1cccc1/C=C1\SC(=Nc2cccc(O)c2)NC1=O	HT1080NT lethal inconclusive, KB-3-1 tox inconclusive, HT1080 IDH1KD tx 15µM, MCF10A rerep 9.2µM
CCCS(=O)(=O)N1CCN(Cc2ccc3c(c2)c2ccccc2n3CC)CC1	HT1080NT lethal inconclusive, HT1080 IDH1KD tx inconclusive, MCF10A rerep 13µM, SW480 rerep inconclusive
CCCn1nc(C(=O)NC2CC2)c2ccccc2c1=O	none

Bioassay records from PubChem BioAssay.
